Cardio protect = myocardial damage modulation in H9c2 cells; 360,000 compounds, 0.63% hits; H9c2 cardiomyocytes, H2O2 injury protection, ATPLite, 2 h; protection from H2O2 cell death, % at 20 µM;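 active = compounds giving at least 50% protection of heart cells from peroxide-induced death in the single-dose screen, raw or plate-pattern-corrected value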
PLC-beta3 inh = PLC-beta3 (human) inhibition, primary screen. Q01970. Purified PLC-beta3, fluorogenic substrate, fluorescence. inhibition, % at 12.2 µM. 370,000 compounds, 0.18% hits. AID 720704; in the data active = inhibition above about 11%
FAS TE block = FAS thioesterase (human) inhibition | recombinant FAS-TE, OMFH fluorogenic substrate, fluorescence endpoint | inhibition, % at 15 µM | 360,000 compounds, 0.67% hits | AID 602261;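 active = compounds whose normalised, plate-corrected inhibition of enzyme fluorescence in the single-dose primary screen is 50% or more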
PLCg1 inh = PLC-gamma1 (human) inhibition, primary screen; purified PLC-gamma1, fluorogenic substrate, fluorescence; inhibition, % at 12.2 µM; 370,000 compounds, 0.84% hits; in the data active = inhibition above about 9.5%
Each line names hits and unclear results; the compound was inactive in the other large screens. A selection: hits, their analogues and other compounds. The true share with any hit is near 2.2%.

Cc1ccc(CNC(=O)CCc2nc3ccccc3c(=O)[nH]2)cc1	Cardio protect 50.7
CCCC[C@H]1C2CC(OC(=O)Nc3ccccc3C)C(C2)[C@H]2CCCCN21 (stereo partly specified)	none (no result: Cardio protect, FAS TE block)
COc1cc(/C=C2/SC(=S)N(Cc3ccccc3)C2=O)cc(Cl)c1O	none
CC(=O)OCCn1c(=O)c2cc3c(=O)n(CCOC(C)=O)c(=O)c3cc2c1=O	PLCg1 inh 9.9
Cc1nn(-c2ccccc2)c(-c2ccccc2[N+](=O)[O-])c1CC#N	none
Cc1cc(C)cc(OCC(=O)NN2C(=O)c3ccccc3C2=O)c1	none
Cc1ccc(S(=O)(=O)NCC(=O)N(c2ccccc2)C(C(=O)NCc2ccccc2)c2ccco2)cc1 (stereo unspecified)	Cardio protect 58
CCc1nc2ccccc2c(C(=O)OCC(=O)C(C)(C)C)c1C	none
O=C(CN1C(=O)NC2(CCCCC2)C1=O)Nc1ccc2c(c1)OCCCO2	PLCg1 inh 9.6
Cc1sc2ncn(CC(=O)NCCCN3CCC(C)CC3)c(=O)c2c1S(=O)(=O)N1CCC(C)CC1	none
CCOc1cccc(C=Nc2cc(C)cc(C)c2O)c1O	Cardio protect 93
CCCCC(=O)Nc1ncc(S(=O)(=O)c2ccc([N+](=O)[O-])cc2)s1	none
O=C(COC(=O)c1cc(-c2cccnc2)nc2ccccc12)Nc1ccc(F)cc1F	Cardio protect 71.4
C#CCOCCOCCOCCNc1nc(N2CCOCC2)nc(N2CCN(C(=O)[C@H](CCC(=O)O)n3cc(C(N)CO)nn3)CC2)n1 (stereo partly specified)	none (no result: Cardio protect, FAS TE block)
CC(=O)OC(C)C(=O)NS(=O)(=O)c1ccc(C)cc1 (stereo unspecified)	none
COc1cc(/C=N/NC(=O)c2sc(N)c(C#N)c2C)ccc1O	Cardio protect 53.5
CCOC(=O)N1CCN(S(=O)(=O)N2CCCC(C(=O)NCc3cc(Br)ccc3OC)C2)CC1 (stereo unspecified)	none
O=C1C(Cc2ccccc2)Nc2ncnc(N3CCc4ccccc4C3)c2N1Cc1ccc(Cl)cc1 (stereo unspecified)	FAS TE block 55.4 (no result: PLC-beta3 inh, PLCg1 inh)
CC(C)Oc1ccc(C(CCN)C2CCCCC2)cc1 (stereo unspecified)	PLCg1 inh 12
COC(=O)[C@]12C[C@H](CC(=O)NCc3ccc(C)o3)C(=O)N(Cc3ccc(Cl)cc3Cl)C1=C[C@H](COCc1ccccc1)O[C@@H]2C	none (no result: Cardio protect, FAS TE block)
NC(=O)c1cc2ccccc2o/c1=N\NC(=O)c1ccc(F)cc1	Cardio protect 64.3
CN(C)S(=O)(=O)c1cccc(-c2nnc(SCCNCCO)n2-c2ccc(F)cc2)c1	PLC-beta3 inh 14, PLCg1 inh 14
O=C(CSc1nnc(-c2ccco2)n1-c1ccc(Cl)cc1)Nc1ccccc1-c1ccccc1	none (no result: Cardio protect, FAS TE block)
Nc1ccc2nc(-c3cccs3)[nH]c2c1	Cardio protect 66
Cc1ccccc1C(=O)N[C@H](C(=O)N1CCC[C@H]1C(=O)NCCc1ccccc1Cl)C1CCCCC1	none (no result: Cardio protect, FAS TE block)
COC(=O)[C@@]1(Cc2ccc(OC)cc2)[C@H]2c3cc(C(=O)N4CCCC4)n(Cc4ccc(C)o4)c3C[C@H]2CN1C(=O)c1ccccc1	none (no result: Cardio protect, FAS TE block)
O=C(c1ccco1)N1CCN(C(=O)c2cc(-c3ccncc3)nc3ccc(Br)cc23)CC1	Cardio protect 53
Nc1[nH]c(C(=O)c2ccccc2)c(-c2ccc(Cl)c(F)c2)c1C(=O)NCCc1c[nH]c2ccccc12	none (no result: Cardio protect)
Cc1cc([N+](=O)[O-])ccc1-c1ccc(C2Nc3ccccc3C(=O)N2O)o1 (stereo unspecified)	Cardio protect 63
Cc1ccc(-c2nn3c(C)nnc3s2)cc1NC(=O)COc1ccc(Cl)cc1	Cardio protect 50
c1ccc(Cn2nnnc2C(c2cccnc2)N2CCN(C3CCCCC3)CC2)cc1 (stereo unspecified)	Cardio protect 79.1
O=C(COC(=O)c1ccc([N+](=O)[O-])o1)Nc1cccc(S(=O)(=O)N2CCCCC2)c1	Cardio protect 53
Cc1ccc(S(=O)(=O)Nc2ccc(O)c3ncccc23)cc1	Cardio protect 51.5
COc1cccc(/C=N/NC(=O)CSc2nnc(C)n2-c2ccccc2)c1O	Cardio protect 80
CCN(CC)C(=O)C1=C(C)N(Cc2ccc(C(C)(C)C)cc2)C(=O)C(CC(=O)NCc2cccs2)C1 (stereo unspecified)	none
CCOC(=O)CN1C(=O)S/C(=C/c2ccc(OC)c([N+](=O)[O-])c2)C1=O	none
COc1cc(/C=C2\CC/C(=C\c3cc(OC)c(O)c(OC)c3)C2=O)cc(OC)c1O	Cardio protect 65
CC1(C(=O)NS(=O)(=O)C2CC2)CCN(C(=O)c2c(F)cccc2F)C1 (stereo unspecified)	none
Cc1nn(-c2ccccc2)c(N2CCCC2)c1/C=N/NC(=O)c1cc(-c2cccnc2)nc2ccccc12	Cardio protect 59
N#CC(c1nc2ccccc2nc1N1CCCC1)S(=O)(=O)c1cccs1 (stereo unspecified)	Cardio protect 59
O=C(/C=C/Nc1ccc(F)cc1F)c1ccco1	none
CCC[C@H]1[C@@H](NC(=O)c2ccc(N(C)C)cc2)CC[C@@]23CCCN2C(=O)CCC[C@@H]13	none (no result: Cardio protect, FAS TE block)
CC(=O)[C@@]1(O)CC[C@H]2[C@@H]3CCC4=CC(=O)CC[C@]4(C)[C@H]3[C@@H](O)C[C@@]21C	PLCg1 inh 11
O=C(CN1CCN(S(=O)(=O)c2ccc(Br)cc2)CC1)c1ccc(O)c(O)c1	Cardio protect 70.8
CCOC(=O)c1c2ccc(OCC(=O)N/N=C/c3ccc(C)cc3)cc2n2ccccc12	Cardio protect 54.4
O=C(Nc1ccc(-c2noc(-c3cccs3)n2)cc1)c1cccnc1	Cardio protect 63.8
CN1/C(=C/C=C/c2n(C)c3cc([N+](=O)[O-])c([N+](=O)[O-])cc3[n+]2C)C(C)(C)c2ccccc21	PLC-beta3 inh 13, PLCg1 inh 9.7
Oc1ccc2oc3c(c2c1C=NCc1ccncc1)CCCC3	Cardio protect 66.9
CCCCNS(=O)(=O)CC1NCc2cc(F)ccc21 (stereo unspecified)	none (no result: Cardio protect, FAS TE block)
CC(=NCCCn1ccnc1)c1c(-c2ccccc2)[nH]n(-c2nc3ccccc3s2)c1=O	Cardio protect 59.3
O=C(NCc1ccccn1)c1ccc2nc(C3CCCCC3)oc2c1	none
C[C@H](O)[C@@H]1CN2CCc3ccc(-c4ccc5c(c4)OCO5)cc3[C@@H]2C[C@@H]1N(C)Cc1cc(Cl)cc(Cl)c1	none (no result: Cardio protect, FAS TE block)
COc1ccc(N2C(=O)c3n[nH]c(C)c3C2c2ccc(F)cc2)cc1 (stereo unspecified)	none (no result: Cardio protect, FAS TE block)
CCCc1cc(=O)[nH]c(SCC(=O)N2CCc3ccccc32)n1	none
COc1ccc(-c2nn(-c3ccccc3)cc2/C=N/O)cc1OC	none
O=C(C(=O)N1CCN(C(=O)c2cccs2)CC1)c1cccc(C(F)(F)F)c1	none (no result: Cardio protect, FAS TE block)
COc1cc(/C=N/NC(=O)c2nc(-c3ccccc3)n(-c3ccccc3)n2)ccc1O	none
Cc1cc(C2CCCCC2)n(O)c(=O)c1	Cardio protect 69
COc1ccc(/C=N/NC(=S)Nc2cc(S(=O)(=O)N3CCOCC3)ccc2N2CCOCC2)cc1O	none
O=C(Nc1nc2ccccc2n1Cc1ccccc1)c1ccco1	Cardio protect 58.0
O=c1[nH]nc(-c2cccs2)c2ccccc12	Cardio protect 69.5
O=c1[nH]ncc(N/N=C\c2cccnc2)c1Cl	none
COc1ccc2c(c1OC)c(=O)n1c3ccc(OC(C)C(=O)NCCN4CCOCC4)cc3c3ccnc2c31 (stereo unspecified)	Cardio protect 52.8
COc1ccc(NC(=O)c2cc([N+](=O)[O-])ccc2N2CCCCC2)cc1OC	none
